# Results reported in PMC7862700, “An all-to-all approach to the identification of sequence-specific readers for epigenetic DNA modifications on cytosine”.
# What was measured:
# Assay in all cases: DAPPL (digital affinity profiling via proximity ligation, sequencing); 10 mM Tris-HCl pH 7.5, 50 mM NaCl, 1 mM DTT, 4% glycerol, room temperature, 30 min; GST-TFs on glutathione beads, 16-mer random dsDNA library, 0.1% formaldehyde crosslink after washing; high values mean tight binding
# [1] = target: T1, FEV (Homo sapiens, UniProt Q99581 1-238); conditions: protein: recombinant; tags: N-terminal GST; dsDNA, one strand shown
# T1 sequence: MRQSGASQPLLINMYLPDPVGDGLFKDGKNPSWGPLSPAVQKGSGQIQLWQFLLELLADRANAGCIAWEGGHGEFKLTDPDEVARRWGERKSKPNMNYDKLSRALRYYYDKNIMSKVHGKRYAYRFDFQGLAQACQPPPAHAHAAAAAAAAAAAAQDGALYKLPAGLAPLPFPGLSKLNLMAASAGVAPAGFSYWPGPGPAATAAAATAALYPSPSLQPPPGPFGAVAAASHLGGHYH
# In short: (§1)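 Yeast served to express human transcription factors as GST fusions, which were then captured on glutathione beads and labelled with DNA barcodes. Pooled with a tag-only sample, they were incubated with 200 nmole of a 16-mer random double-stranded DNA library for 30 min at room temperature in Tris/NaCl/DTT/glycerol buffer, washed, crosslinked with 0.1% formaldehyde, ligated by proximity, amplified by PCR and sequenced. Dividing each hexamer's read frequency for a factor by its frequency for the tag-only sample gives the binding signal.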
# [2] = target: ETV5 (Homo sapiens, UniProt P41161 1-510); conditions: protein: recombinant; tags: N-terminal GST; dsDNA, one strand shown
# In short: as §1
# [3] = target: HSF1 (Homo sapiens, UniProt Q00613 1-529); conditions: protein: recombinant; tags: N-terminal GST; chain copies: 3; dsDNA, one strand shown
# In short: as §1
# [4] = target: T2, SPIC (Homo sapiens, UniProt Q8N5J4 1-248); conditions: protein: recombinant; tags: N-terminal GST; dsDNA, one strand shown
# T2 sequence: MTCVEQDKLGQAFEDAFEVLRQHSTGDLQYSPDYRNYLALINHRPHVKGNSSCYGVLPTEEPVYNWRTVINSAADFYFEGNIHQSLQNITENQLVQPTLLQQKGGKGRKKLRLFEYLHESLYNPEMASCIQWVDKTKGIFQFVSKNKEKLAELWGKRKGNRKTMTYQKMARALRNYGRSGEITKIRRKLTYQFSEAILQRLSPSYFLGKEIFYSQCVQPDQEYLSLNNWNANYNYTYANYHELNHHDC
# In short: as §1
# [5] = target: ELF4 (Homo sapiens, UniProt Q99607 1-663); conditions: protein: recombinant; tags: N-terminal GST; dsDNA, one strand shown
# In short: as §1
# [6] = target: T3, ELK4 (Homo sapiens, UniProt P28324-2 1-405); conditions: protein: recombinant; tags: N-terminal GST; dsDNA, one strand shown
# T3 sequence: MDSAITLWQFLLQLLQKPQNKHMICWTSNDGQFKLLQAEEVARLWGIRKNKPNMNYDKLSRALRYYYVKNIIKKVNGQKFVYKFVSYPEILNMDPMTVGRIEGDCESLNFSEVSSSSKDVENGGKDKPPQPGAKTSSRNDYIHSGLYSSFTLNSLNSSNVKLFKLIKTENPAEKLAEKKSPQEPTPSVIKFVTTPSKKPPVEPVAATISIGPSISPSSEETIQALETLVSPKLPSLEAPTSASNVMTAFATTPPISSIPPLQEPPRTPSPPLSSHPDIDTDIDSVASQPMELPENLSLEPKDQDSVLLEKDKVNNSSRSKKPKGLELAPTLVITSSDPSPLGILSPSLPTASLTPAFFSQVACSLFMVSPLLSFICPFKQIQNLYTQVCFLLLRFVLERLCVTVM
# In short: as §1
# [7] = target: T4, ETV2 (Homo sapiens, UniProt O00321 1-342); conditions: protein: recombinant; tags: N-terminal GST; dsDNA, one strand shown
# T4 sequence: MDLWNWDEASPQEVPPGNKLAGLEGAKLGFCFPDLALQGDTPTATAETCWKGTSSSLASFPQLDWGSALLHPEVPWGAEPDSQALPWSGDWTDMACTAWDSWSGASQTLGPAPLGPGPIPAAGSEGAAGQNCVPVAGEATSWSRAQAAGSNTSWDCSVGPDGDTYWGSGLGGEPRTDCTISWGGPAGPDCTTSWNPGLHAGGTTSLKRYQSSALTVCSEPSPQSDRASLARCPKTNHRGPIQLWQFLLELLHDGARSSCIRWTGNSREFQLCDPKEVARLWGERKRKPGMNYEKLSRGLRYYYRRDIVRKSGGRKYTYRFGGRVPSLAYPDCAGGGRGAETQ
# In short: as §1
# [8] = target: T5, ELF3 (Homo sapiens, UniProt P78545 1-371); conditions: protein: recombinant; tags: N-terminal GST; dsDNA, one strand shown
# T5 sequence: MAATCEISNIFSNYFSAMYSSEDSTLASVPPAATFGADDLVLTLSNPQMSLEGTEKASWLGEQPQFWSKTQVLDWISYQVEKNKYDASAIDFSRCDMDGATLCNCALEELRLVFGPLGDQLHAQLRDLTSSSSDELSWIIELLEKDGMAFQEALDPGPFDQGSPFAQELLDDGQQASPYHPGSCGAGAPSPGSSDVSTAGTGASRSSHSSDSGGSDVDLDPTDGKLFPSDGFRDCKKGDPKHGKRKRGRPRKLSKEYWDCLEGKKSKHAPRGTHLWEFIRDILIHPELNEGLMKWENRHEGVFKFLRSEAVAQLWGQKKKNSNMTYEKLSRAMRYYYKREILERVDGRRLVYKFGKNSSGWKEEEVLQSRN
# In short: as §1
# [9] = target: CRX (Homo sapiens, UniProt O43186 1-299); conditions: protein: recombinant; tags: N-terminal GST; dsDNA, one strand shown
# In short: as §1
# [10] = target: ETV1 (Homo sapiens, UniProt P50549 1-477); conditions: protein: recombinant; tags: N-terminal GST; dsDNA, one strand shown
# In short: as §1
# [11] = target: T6, ERF (Homo sapiens, UniProt P50548 1-548); conditions: protein: recombinant; tags: N-terminal GST; dsDNA, one strand shown
# T6 sequence: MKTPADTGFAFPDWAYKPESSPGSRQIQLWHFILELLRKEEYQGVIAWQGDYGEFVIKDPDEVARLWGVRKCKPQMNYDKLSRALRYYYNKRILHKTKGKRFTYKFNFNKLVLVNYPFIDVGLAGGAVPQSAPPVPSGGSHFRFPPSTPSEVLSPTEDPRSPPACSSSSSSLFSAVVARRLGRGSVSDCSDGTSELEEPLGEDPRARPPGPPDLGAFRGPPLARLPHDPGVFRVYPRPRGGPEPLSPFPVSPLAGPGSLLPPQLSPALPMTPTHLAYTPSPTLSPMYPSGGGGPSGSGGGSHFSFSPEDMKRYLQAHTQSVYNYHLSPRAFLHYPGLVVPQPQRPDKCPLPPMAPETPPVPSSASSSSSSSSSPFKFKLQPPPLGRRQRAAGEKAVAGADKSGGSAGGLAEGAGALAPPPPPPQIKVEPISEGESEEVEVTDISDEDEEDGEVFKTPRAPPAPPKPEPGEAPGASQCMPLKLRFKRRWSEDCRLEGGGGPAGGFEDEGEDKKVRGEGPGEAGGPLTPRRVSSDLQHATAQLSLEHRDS
# In short: as §1
# [12] = target: T7, ETV3L (Homo sapiens, UniProt Q6ZN32 1-361); conditions: protein: recombinant; tags: N-terminal GST; dsDNA, one strand shown
# T7 sequence: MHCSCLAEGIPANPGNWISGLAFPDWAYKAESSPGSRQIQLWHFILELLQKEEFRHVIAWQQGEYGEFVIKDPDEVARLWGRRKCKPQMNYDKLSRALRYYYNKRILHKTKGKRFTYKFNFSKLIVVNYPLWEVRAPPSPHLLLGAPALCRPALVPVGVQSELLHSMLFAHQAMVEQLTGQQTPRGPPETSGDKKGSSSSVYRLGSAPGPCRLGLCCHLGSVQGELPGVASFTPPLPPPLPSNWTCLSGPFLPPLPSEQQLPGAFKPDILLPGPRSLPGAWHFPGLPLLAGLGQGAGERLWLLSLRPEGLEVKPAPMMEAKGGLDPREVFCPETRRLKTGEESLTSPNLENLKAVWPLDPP
# In short: as §1
# [13] = target: T8, ETS2 (Homo sapiens, UniProt P15036 1-469); conditions: protein: recombinant; tags: N-terminal GST; dsDNA, one strand shown
# T8 sequence: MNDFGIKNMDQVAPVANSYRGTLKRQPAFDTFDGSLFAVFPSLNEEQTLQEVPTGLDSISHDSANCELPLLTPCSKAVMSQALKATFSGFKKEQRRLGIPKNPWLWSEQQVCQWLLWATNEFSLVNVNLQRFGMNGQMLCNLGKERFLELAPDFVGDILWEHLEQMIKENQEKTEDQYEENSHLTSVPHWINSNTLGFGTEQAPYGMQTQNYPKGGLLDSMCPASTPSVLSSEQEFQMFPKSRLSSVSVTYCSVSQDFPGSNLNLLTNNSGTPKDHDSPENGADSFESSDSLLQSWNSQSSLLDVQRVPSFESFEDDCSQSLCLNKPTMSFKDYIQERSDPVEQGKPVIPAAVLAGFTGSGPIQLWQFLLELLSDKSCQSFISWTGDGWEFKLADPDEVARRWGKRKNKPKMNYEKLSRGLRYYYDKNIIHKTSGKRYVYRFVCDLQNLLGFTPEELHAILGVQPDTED
# In short: as §1
# [14] = target: T9, SPDEF (Homo sapiens, UniProt O95238 1-335); conditions: protein: recombinant; tags: N-terminal GST; dsDNA, one strand shown
# T9 sequence: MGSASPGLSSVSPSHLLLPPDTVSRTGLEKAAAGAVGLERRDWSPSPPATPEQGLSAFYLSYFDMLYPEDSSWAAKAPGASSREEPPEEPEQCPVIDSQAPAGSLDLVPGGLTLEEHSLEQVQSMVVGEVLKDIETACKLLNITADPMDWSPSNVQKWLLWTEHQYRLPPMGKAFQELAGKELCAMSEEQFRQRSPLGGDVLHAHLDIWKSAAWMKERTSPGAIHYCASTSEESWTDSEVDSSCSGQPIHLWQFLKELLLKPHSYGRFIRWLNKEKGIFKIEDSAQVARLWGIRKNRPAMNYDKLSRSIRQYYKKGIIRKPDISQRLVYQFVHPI
# In short: as §1
# [15] = target: T10, ETV7 (Homo sapiens, UniProt Q9Y603 1-341); conditions: protein: recombinant; tags: N-terminal GST; dsDNA, one strand shown
# T10 sequence: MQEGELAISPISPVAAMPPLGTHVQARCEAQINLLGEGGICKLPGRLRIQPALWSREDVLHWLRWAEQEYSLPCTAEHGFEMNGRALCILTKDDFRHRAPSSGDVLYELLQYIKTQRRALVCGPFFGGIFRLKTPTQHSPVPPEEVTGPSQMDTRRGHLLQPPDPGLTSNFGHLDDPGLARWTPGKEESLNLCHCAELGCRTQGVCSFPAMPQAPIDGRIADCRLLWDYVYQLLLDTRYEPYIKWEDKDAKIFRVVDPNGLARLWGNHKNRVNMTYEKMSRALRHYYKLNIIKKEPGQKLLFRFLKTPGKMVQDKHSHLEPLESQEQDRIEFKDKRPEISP
# In short: as §1
# [16] = target: T11, ELF5 (Homo sapiens, UniProt Q9UKW6-2 1-255); conditions: protein: recombinant; tags: N-terminal GST; dsDNA, one strand shown
# T11 sequence: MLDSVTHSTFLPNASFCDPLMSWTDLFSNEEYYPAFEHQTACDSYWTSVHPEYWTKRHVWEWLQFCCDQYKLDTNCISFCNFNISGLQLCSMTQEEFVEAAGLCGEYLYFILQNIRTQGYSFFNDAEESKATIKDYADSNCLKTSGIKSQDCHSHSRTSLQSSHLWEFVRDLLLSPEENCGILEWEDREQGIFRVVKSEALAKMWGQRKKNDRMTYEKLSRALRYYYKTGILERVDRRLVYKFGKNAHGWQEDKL
# In short: as §1
# [17] = target: T12, ETV3 (Homo sapiens, UniProt P41162-2 1-143); conditions: protein: recombinant; tags: N-terminal GST; dsDNA, one strand shown
# T12 sequence: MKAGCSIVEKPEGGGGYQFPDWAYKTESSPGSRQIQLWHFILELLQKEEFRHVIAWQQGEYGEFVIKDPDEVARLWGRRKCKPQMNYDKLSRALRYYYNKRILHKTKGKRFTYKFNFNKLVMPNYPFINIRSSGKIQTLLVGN
# In short: as §1
# [18] = target: ETV6 (Homo sapiens, UniProt P41212 1-452); conditions: protein: recombinant; tags: N-terminal GST; dsDNA, one strand shown
# In short: as §1
# ETV6, sequence (P41212 whole entry): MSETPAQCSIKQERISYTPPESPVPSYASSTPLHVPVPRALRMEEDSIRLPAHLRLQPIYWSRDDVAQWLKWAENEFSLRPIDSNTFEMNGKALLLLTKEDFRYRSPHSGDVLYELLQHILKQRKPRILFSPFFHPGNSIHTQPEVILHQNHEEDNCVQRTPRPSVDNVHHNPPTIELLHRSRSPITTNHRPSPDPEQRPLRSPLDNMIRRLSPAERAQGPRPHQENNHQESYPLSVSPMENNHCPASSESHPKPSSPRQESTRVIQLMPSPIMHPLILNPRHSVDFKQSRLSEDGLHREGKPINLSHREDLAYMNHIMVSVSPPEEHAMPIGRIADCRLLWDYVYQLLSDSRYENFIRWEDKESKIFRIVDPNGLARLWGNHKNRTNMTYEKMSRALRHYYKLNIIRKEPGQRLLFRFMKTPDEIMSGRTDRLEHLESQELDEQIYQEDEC
# CRX, sequence (O43186 whole entry): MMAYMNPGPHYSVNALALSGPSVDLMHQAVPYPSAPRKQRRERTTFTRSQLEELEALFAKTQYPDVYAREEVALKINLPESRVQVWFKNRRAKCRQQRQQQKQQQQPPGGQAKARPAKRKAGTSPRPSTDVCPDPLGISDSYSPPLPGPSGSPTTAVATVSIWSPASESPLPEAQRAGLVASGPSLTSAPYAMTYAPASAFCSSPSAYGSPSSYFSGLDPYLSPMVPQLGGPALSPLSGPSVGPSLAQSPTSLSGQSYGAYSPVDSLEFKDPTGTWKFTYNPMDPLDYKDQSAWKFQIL
# ETV1, sequence (P50549 whole entry): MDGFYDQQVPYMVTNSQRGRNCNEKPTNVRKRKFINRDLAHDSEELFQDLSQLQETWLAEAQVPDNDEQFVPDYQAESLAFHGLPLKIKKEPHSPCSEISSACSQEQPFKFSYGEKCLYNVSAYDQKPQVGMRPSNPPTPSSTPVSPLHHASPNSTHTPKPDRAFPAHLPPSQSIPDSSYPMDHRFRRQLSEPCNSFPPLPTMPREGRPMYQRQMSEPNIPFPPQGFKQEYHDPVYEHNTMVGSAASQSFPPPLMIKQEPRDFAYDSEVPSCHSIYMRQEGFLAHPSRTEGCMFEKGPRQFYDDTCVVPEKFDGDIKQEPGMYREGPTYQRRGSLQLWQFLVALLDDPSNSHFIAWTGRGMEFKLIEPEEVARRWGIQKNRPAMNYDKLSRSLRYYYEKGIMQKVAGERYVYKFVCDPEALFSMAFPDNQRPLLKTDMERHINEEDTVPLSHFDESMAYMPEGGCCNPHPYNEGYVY
# HSF1, sequence (Q00613 whole entry): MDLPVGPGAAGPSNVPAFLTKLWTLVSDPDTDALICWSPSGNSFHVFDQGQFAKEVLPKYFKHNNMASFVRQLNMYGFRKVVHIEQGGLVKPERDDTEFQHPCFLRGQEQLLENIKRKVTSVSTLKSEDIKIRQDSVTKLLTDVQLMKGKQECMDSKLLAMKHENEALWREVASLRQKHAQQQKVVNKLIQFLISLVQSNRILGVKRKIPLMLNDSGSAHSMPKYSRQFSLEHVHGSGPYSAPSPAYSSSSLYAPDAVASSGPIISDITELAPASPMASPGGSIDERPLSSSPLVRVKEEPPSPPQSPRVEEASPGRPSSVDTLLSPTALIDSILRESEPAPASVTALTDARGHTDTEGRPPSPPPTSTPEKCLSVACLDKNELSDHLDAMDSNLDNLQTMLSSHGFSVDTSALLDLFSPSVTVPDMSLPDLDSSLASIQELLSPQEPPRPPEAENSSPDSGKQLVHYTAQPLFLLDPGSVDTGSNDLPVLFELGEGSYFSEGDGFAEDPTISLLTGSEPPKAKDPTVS
# ETV5, sequence (P41161 whole entry): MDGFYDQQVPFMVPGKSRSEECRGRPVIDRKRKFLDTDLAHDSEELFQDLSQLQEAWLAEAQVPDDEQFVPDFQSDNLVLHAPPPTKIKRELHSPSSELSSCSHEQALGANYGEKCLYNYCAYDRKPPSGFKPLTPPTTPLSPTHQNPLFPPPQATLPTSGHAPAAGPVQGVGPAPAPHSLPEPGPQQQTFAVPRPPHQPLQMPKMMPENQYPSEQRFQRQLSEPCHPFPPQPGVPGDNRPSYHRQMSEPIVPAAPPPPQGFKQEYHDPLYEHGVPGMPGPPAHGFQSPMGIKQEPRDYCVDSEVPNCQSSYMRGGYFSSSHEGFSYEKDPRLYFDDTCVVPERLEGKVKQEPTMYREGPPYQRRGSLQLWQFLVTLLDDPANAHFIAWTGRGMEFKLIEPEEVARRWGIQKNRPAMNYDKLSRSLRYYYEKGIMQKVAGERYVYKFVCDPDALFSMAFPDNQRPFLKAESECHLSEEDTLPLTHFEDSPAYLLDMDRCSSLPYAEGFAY
# ELF4, sequence (Q99607 whole entry): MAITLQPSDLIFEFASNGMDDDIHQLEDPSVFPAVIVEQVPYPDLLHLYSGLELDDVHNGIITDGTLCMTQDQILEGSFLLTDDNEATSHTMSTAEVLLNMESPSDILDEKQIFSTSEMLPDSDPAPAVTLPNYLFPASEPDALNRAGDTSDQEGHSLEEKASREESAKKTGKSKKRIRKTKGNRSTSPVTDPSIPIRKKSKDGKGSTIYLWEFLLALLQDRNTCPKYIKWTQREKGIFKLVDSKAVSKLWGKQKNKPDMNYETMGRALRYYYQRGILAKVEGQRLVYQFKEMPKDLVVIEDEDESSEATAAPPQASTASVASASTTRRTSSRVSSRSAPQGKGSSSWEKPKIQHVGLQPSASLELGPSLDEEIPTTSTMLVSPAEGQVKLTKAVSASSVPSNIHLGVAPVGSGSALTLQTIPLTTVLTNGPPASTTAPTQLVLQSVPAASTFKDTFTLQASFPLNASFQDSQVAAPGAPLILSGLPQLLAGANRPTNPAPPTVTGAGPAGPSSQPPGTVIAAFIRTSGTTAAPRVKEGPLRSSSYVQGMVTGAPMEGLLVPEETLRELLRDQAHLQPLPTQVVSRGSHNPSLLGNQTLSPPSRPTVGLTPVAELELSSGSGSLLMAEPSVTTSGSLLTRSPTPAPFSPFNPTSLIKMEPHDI
sequence,measurement,setting,value
TCACGA,binding signal,[1],"1.05 fold enrichment (6-mer frequency, TF over GST control)"
same,binding signal,[2],"1.09 fold enrichment (6-mer frequency, TF over GST control)"
same,binding signal,[3],"1.37 fold enrichment (6-mer frequency, TF over GST control)"
same,binding signal,[4],"1.1 fold enrichment (6-mer frequency, TF over GST control)"
same,binding signal,[5],"1.27 fold enrichment (6-mer frequency, TF over GST control)"
same,binding signal,[6],"1.19 fold enrichment (6-mer frequency, TF over GST control)"
same,binding signal,[7],"1.12 fold enrichment (6-mer frequency, TF over GST control)"
same,binding signal,[8],"1.17 fold enrichment (6-mer frequency, TF over GST control)"
same,binding signal,[9],"1.1 fold enrichment (6-mer frequency, TF over GST control)"
same,binding signal,[10],"1.13 fold enrichment (6-mer frequency, TF over GST control)"
same,binding signal,[11],"1.14 fold enrichment (6-mer frequency, TF over GST control)"
same,binding signal,[12],"1.04 fold enrichment (6-mer frequency, TF over GST control)"
same,binding signal,[13],"1.13 fold enrichment (6-mer frequency, TF over GST control)"
same,binding signal,[14],"1.17 fold enrichment (6-mer frequency, TF over GST control)"
same,binding signal,[15],"1.16 fold enrichment (6-mer frequency, TF over GST control)"
same,binding signal,[16],"1.03 fold enrichment (6-mer frequency, TF over GST control)"
same,binding signal,[17],"1.14 fold enrichment (6-mer frequency, TF over GST control)"
same,binding signal,[18],"1.16 fold enrichment (6-mer frequency, TF over GST control)"
